Assay outcomes from PubChem BioAssay.
Sfp PPTase inh – inhibitors of Bacillus subtilis Sfp phosphopantetheinyl transferase. Biochemical Sfp PPTase activity, qHTS. Potency, µM, for the others: largest response in the series, negative = inhibition, hits mostly inhibitors. 310,000 tested, 3.5% active;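 further: the enzyme is Sfp with the accession as filed and its product quenches rhodamine fluorescence; 0% = enzyme reaction without inhibitor and -100% = no enzyme wells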
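Sfp 15 nM + cpd, 15 min RT; start w/ rhodamine-CoA 5 uM, BHQ-2-YbbR 12.5 uM (final); 50 mM Hepes pH 7.6, 10 mM MgCl2, 0.01% NP-40, 0.01% BSA; read 525/598 nm at 0 and 30 min.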
G9a inh – G9a (human) methyltransferase inhibition. G9a H3K9 monomethylation, AlphaScreen, 2 h. Potency, µM (highest dose often 102 µM), without a hit: at the top dose activity, negative = inhibition, most hits filed as inhibitors. 350,000 tested, 8.8% active; further: on the % scale 0 is the no-effect control and ±100 the full control effect; nearly all actives have a fitted effect of over 75% in size
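Chemiluminescent proximity detection of H3K9 monomethylation, read after 10 min bead incubation in the dark. Reaction: 20 nM G9a, 500 nM biotin-H3K9 peptide, 20 uM SAM cofactor, 2 h, room temperature, following 15 min enzyme-compound preincubation.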
BAZ2B inh – BAZ2B (human) inhibition. Q9UIF8. AlphaScreen BAZ2B-H3K14Ac peptide displacement. Potency, µM (titrated, usually from 114 µM), for inactives: top-dose activity change, negative = inhibition, most hits filed as inhibitors. 360,000 tested, 4.4% active; further: on the % scale 0 is the no-effect control and ±100 the full control effect; nearly all actives have a fitted effect of over 60% in size
Target sequence (Q9UIF8 whole entry, looked up): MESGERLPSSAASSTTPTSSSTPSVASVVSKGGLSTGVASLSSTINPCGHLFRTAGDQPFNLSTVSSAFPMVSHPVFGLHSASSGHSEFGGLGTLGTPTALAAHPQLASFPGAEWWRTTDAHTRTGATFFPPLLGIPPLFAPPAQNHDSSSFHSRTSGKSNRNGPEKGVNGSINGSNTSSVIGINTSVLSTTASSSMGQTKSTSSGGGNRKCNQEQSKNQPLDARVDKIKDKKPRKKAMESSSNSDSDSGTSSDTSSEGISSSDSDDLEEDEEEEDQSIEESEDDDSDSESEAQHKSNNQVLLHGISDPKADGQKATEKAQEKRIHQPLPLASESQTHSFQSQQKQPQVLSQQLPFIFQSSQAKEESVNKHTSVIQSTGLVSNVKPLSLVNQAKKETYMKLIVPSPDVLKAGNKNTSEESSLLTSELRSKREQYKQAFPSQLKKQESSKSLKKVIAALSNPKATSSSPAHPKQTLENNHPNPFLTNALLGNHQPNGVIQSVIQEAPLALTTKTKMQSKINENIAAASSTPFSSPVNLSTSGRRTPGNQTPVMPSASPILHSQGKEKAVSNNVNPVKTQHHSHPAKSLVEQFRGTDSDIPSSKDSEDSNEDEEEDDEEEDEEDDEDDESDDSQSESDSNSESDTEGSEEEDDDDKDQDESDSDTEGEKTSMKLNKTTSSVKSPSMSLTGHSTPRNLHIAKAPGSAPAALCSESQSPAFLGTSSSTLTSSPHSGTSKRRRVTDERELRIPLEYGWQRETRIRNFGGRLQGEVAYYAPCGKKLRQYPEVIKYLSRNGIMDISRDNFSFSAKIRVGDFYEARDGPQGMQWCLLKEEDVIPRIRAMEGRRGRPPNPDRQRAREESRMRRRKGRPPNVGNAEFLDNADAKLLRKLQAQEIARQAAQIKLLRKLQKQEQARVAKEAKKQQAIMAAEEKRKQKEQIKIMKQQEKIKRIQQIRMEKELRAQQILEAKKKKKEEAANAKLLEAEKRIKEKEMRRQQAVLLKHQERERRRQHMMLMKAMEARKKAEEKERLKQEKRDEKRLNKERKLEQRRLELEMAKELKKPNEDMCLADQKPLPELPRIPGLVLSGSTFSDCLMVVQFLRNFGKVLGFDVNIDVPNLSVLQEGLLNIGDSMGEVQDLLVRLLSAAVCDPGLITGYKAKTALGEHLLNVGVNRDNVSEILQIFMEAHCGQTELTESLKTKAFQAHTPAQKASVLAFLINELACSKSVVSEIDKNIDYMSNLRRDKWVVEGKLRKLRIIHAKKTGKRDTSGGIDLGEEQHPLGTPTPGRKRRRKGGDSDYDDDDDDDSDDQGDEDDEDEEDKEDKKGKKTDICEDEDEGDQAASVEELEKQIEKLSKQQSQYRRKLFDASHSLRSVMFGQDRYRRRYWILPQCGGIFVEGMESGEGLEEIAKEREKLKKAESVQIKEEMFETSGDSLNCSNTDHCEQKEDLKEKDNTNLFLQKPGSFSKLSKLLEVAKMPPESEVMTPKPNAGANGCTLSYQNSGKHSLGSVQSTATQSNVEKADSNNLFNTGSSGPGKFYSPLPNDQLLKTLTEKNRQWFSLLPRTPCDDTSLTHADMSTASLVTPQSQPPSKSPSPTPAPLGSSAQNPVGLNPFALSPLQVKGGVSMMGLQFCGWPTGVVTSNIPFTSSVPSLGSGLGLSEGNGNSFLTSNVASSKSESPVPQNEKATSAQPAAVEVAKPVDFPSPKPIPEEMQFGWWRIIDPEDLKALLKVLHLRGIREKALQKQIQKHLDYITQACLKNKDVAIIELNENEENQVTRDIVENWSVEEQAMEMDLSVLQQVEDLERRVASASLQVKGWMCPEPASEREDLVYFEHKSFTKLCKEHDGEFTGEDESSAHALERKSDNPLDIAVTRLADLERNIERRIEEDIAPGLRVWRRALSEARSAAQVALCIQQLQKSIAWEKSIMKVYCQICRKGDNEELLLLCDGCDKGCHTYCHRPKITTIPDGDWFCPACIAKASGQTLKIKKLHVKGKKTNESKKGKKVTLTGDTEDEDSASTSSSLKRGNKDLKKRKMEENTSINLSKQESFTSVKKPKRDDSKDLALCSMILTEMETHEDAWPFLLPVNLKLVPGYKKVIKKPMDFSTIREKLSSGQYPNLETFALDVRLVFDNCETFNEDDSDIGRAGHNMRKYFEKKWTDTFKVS
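Compounds, titrated to a top concentration of 110 uM, were incubated 30 min at room temperature with preformed BAZ2B/acetyl-K14 H3 peptide complex (50 nM each). Proximity signal was measured by AlphaScreen after 20 min with beads.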
L3MBTL1 block – L3MBTL1 (human) inhibition | 230,000 tested, 0.66% active | Potency, µM (highest dose often 57.1 µM), inactives show top-dose activity, negative = inhibition, most hits filed as inhibitors | AlphaScreen L3MBTL1–H3K9me1 peptide binding | Q9Y468; further: on the % scale 0 is the no-effect control and ±100 the full control effect; nearly all actives have a fitted effect of over 60% in size
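L3MBTL1 (50 nM) pre-complexed 30 min with biotinylated H3(1-15)K9me1 peptide (75 nM), then compounds added for 30 min at room temperature; AlphaScreen streptavidin donor/nickel chelate acceptor beads (10 ug/mL final) read after 30 min dark incubation.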
HP1b binding inh – blocks HP1-beta chromodomain binding to methylated histone tails; P83916; AlphaScreen HP1-beta / biotin-H3K9me3 peptide binding; Potency, µM (doses to about 114 µM), for inactives: top-dose activity change, negative = inhibition, actives largely listed as inhibitors; 390,000 tested, 0.56% active; AID 540317; further: nearly all actives have a fitted effect of over 70% in size
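AlphaScreen: HP1-beta (50 nM) preformed 30 min with biotin-H3(1-18)K9me3 peptide (50 nM) in PBS pH 7.4, 0.01% Tween-20. Compound added for 30 min at RT, then streptavidin donor/nickel chelate acceptor beads (10 ug/mL) for 30 min.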
JMJD2A Tudor inh – inhibitors of human JMJD2A Tudor domain | O75164 | Potency, µM (top dose mostly 114 µM), for inactives: top-dose activity change, negative = inhibition, hits mostly inhibitors | AlphaScreen JMJD2A-Tudor / H3K4me3 peptide binding | 390,000 tested, 4.4% active; further: on the % scale 0 is the no-effect control and ±100 the full control effect; nearly all actives have a fitted effect of over 50% in size
* hit, by the source's call; ! = a repeat was not active; [ ] = another dose, or the depositor's remark. Sampled rows, rich in hits. Any-hit rate of the full collection: about 12%. The call rests on the fitted dose curve; in most records, active means well fitted curve in the direction sought with a large enough effect; inconclusive means small, poorly fitted or top-dose-only effect, or another doubt; inactive means no such curve, though single readings can be large; an effect the other way counts as inactive or inconclusive. Potency means the concentration at half of the fitted maximal effect.

Results for CCNCc1nc2cc(OC)c(OC)cc2c(=O)[nH]1 ?
Sfp PPTase inh: inconclusive; G9a inh: inconclusive; BAZ2B inh: 50µM*; HP1b binding inh: 33%; JMJD2A Tudor inh: -13%

What do the screens show for `Cc1c(Cl)cccc1Nc1ccccc1C(=O)O`?
Sfp PPTase inh: 5%; G9a inh: 45µM*!; BAZ2B inh: -33%; L3MBTL1 block: 12%; HP1b binding inh: 17%; JMJD2A Tudor inh: -10%

What do the screens show for `O=C(NC1CCN(C(=S)NCc2ccco2)CC1)C1CCCCC1`?
Sfp PPTase inh: 0%; G9a inh: inconclusive; BAZ2B inh: 10%; L3MBTL1 block: -4%; HP1b binding inh: 4%; JMJD2A Tudor inh: -1%

What do the screens show for `CN(C)S(=O)(=O)c1cccc(NC(=O)c2cc(-c3cccs3)nc3ccccc23)c1`?
Sfp PPTase inh: 29%; G9a inh: -13%[59 µM]; BAZ2B inh: 7%; L3MBTL1 block: -1%; HP1b binding inh: 10%; JMJD2A Tudor inh: -23%

Results for Cn1cnnc1SCC(=O)c1c[nH]c2ccccc12 ?
Sfp PPTase inh: -1%; G9a inh: 13%; BAZ2B inh: -3%; L3MBTL1 block: 3%; HP1b binding inh: 16%; JMJD2A Tudor inh: -17%

How did COc1ccccc1C(=O)NC(=S)Nc1cccnc1Cl do in these assays?
Sfp PPTase inh: 45µM*; G9a inh: 10µM*; BAZ2B inh: -29%; HP1b binding inh: inconclusive; JMJD2A Tudor inh: -25%

How did O=C(CNS(=O)(=O)c1c(Cl)cccc1Cl)OCC(=O)N1CCN(c2ccccc2)CC1 do in these assays?
Sfp PPTase inh: -16%; G9a inh: 56µM*; BAZ2B inh: -31%; L3MBTL1 block: -11%; HP1b binding inh: -9%; JMJD2A Tudor inh: -24%

How did O=C(NCC(c1cccs1)N1CCOCC1)c1ccccc1NS(=O)(=O)c1cccc([N+](=O)[O-])c1 (stereo not drawn) do in these assays?
Sfp PPTase inh: 23%; G9a inh: 6%[59 µM]; BAZ2B inh: inconclusive; L3MBTL1 block: 3%; HP1b binding inh: -15%; JMJD2A Tudor inh: inconclusive

How did CN(C)S(=O)(=O)c1cc(NC(=O)c2ccc(-n3ccnc3)c([N+](=O)[O-])c2)ccc1Cl do in these assays?
Sfp PPTase inh: -24%; G9a inh: 45µM*; BAZ2B inh: -29%; HP1b binding inh: 20%; JMJD2A Tudor inh: -27%

What do the screens show for `CCOc1ccc(N2CSC(=S)N(c3ccc(OCC)cc3)C2)cc1`?
Sfp PPTase inh: 35µM*; G9a inh: -7%; BAZ2B inh: -24%; L3MBTL1 block: -15%; HP1b binding inh: 4%; JMJD2A Tudor inh: -23%

Results for CC(=O)c1ccccc1OCCOc1ccccc1C(C)=O ?
Sfp PPTase inh: 16%; G9a inh: 19%; BAZ2B inh: 2%; L3MBTL1 block: 6%; HP1b binding inh: 35%; JMJD2A Tudor inh: -13%

Results for CC(C)(C)C(=O)N1CCn2c1nc1ccccc12 ?
Sfp PPTase inh: 9%; G9a inh: 21%; BAZ2B inh: 56µM*; L3MBTL1 block: -8%; HP1b binding inh: -3%; JMJD2A Tudor inh: -14%

What do the screens show for `C=C(C)C(=O)/C=C/c1ccc(Br)cc1`?
Sfp PPTase inh: -12%

What do the screens show for `O=[N+]([O-])c1ccc(NNC(=S)Nc2ccc(F)cc2)cc1`?
Sfp PPTase inh: 2.5µM*; G9a inh: inconclusive; BAZ2B inh: 45µM*; L3MBTL1 block: -6%; HP1b binding inh: inconclusive; JMJD2A Tudor inh: 50µM*

How did COc1cc(C2CC(=O)N3CN(Cc4ccco4)CSC3=C2C#N)ccc1OCc1ccccc1 (stereo not drawn) do in these assays?
Sfp PPTase inh: 3.5µM*; G9a inh: 1.3µM*; BAZ2B inh: 45µM*; L3MBTL1 block: -13%; HP1b binding inh: inconclusive; JMJD2A Tudor inh: 22µM*

What do the screens show for `COC(=O)c1ccc(/C=N/Nc2nc(N3CCCCC3)nc(N3CCCCC3)n2)cc1`?
Sfp PPTase inh: -1%; G9a inh: -7%[59 µM]; BAZ2B inh: -12%; HP1b binding inh: 29%; JMJD2A Tudor inh: -5%

How did CN(C)S(=O)(=O)c1cccc(NC(=O)c2ccc(S(=O)(=O)N3CCCCC3)cc2)c1 do in these assays?
G9a inh: inconclusive; BAZ2B inh: 7%; L3MBTL1 block: 0%; HP1b binding inh: 19%; JMJD2A Tudor inh: 89µM*

How did CCN1CCN(c2nc3ccccc3nc2C(C#N)C(=O)OCc2ccccc2)CC1 (stereo not drawn) do in these assays?
Sfp PPTase inh: 3%; G9a inh: 40µM*; BAZ2B inh: -35%; L3MBTL1 block: -5%; HP1b binding inh: -6%; JMJD2A Tudor inh: inconclusive

What do the screens show for `COc1ccc2[nH]c3c(C)c4ccncc4c(C)c3c2c1`?
Sfp PPTase inh: 16µM*; G9a inh: 40µM*; BAZ2B inh: inconclusive; L3MBTL1 block: -1%; HP1b binding inh: 16%; JMJD2A Tudor inh: -31%

Results for CCOC(=O)C1Oc2ccccc2C(c2ccccc2)=C1C(C)=O (stereo not drawn) ?
Sfp PPTase inh: 1%; G9a inh: 7%

Results for Cc1ccc(Nc2nc(-c3ccc(C)cc3)c(CC(=O)O)s2)cc1 ?
Sfp PPTase inh: -12%; G9a inh: 35µM*; BAZ2B inh: inconclusive; L3MBTL1 block: -7%; HP1b binding inh: -23%; JMJD2A Tudor inh: inconclusive

How did Cn1cc(SCC(=O)Nc2ccc3c(c2)OCO3)c2ccccc21 do in these assays?
Sfp PPTase inh: inconclusive; G9a inh: 25µM*; BAZ2B inh: 13%; HP1b binding inh: 17%; JMJD2A Tudor inh: -32%

How did O=C(Cn1c(-c2cccs2)cc2ccccc21)NCCCN1CCN(c2ccc(F)cc2)CC1 do in these assays?
G9a inh: -3%[59 µM]; BAZ2B inh: 10%; HP1b binding inh: 31%; JMJD2A Tudor inh: inconclusive

What do the screens show for `CCc1cccc(CC)c1NC(=O)CNCc1cccs1`?
Sfp PPTase inh: -4%; G9a inh: 35µM*; BAZ2B inh: 56µM*; HP1b binding inh: 71µM*; JMJD2A Tudor inh: 25µM*

How did Cc1ccc(S(=O)(=O)Nc2cc(C(=O)NCCN(C)C)ccc2N2CCCC2)cc1 do in these assays?
Sfp PPTase inh: -9%; G9a inh: inconclusive; BAZ2B inh: -15%; HP1b binding inh: 10%; JMJD2A Tudor inh: -19%

Results for COC(=O)c1cc(NC(=O)CN(c2ccccc2)S(=O)(=O)N(C)C)ccc1Cl ?
G9a inh: -2%[59 µM]; BAZ2B inh: 0%; HP1b binding inh: 34%; JMJD2A Tudor inh: -8%

Results for Cc1ccc(NC(=O)CSc2nc(-c3ccco3)nc3cc(=O)[nH]n23)c(Cl)c1 ?
Sfp PPTase inh: inconclusive; BAZ2B inh: 45µM*; HP1b binding inh: 26%; JMJD2A Tudor inh: inconclusive

What do the screens show for `CN(C)CCCn1c2c(c(SCC(=O)Nc3cccc4ccccc34)nc1=O)CCC2`?
G9a inh: 50µM*; BAZ2B inh: 13%; L3MBTL1 block: -6%; HP1b binding inh: -9%; JMJD2A Tudor inh: -17%

Results for Nc1nc(NCCc2ccccc2)c2[nH]cnc2n1 ?
HP1b binding inh: 66%; JMJD2A Tudor inh: -25%
